Screening data from PubChem BioAssay.
A selection: hits, their analogues and other compounds. The true share with any hit is near 0.93%.
CDC25B CDK2 inh: human CDC25B-CDK2/CyclinA binding inhibition; HTRF CDC25B-CDK2/CyclinA binding, anti-His/anti-Flag; stronger effect = higher value; 94,000 tested, 0.72% active; z-score (test concentration not listed); P30305+P24941; in the data active = z-score above about 3.2
HIV TAR-Tat: HIV-1 TAR-Tat binding disruption | HIV-1 TAR RNA, Tat peptide displacement FRET; stronger effect = higher value | z-score (no concentration beside the values) | 100,000 tested, 0.6% active; active = z-score of 3 or more in at least 2 runs
* marks the source's active call; other numbers are inactive results; . = no result given.

SMILES	CDC25B CDK2 inh	HIV TAR-Tat
Cc1ccc(NC(=O)CSc2nnc(C)n3c2cc2occc23)cc1C	.	-0.51
CCOC(=O)CSc1nnc(-c2ccccc2)c(=O)[nH]1	2.1	-0.43
COc1ccc(C2CC(=O)N3CN(Cc4ccco4)CSC3=C2C#N)cc1 (stereo not given)	3.2*	1.8
COc1ccccc1NC(=O)N1c2ccccc2NC2=C(C(=O)CCC2)C1c1cccs1 (stereo not given)	.	2.6
CC(C)Nc1cc(N2CCCC2)c2noc3c2c1C(=O)c1ccccc1-3	-1.7	-5
COc1ccc(N2COc3cc4c(cc3C2)OCO4)cc1	-4.4	.
Cc1ccc(-c2noc(-c3nnn(-c4cccc(F)c4)c3N)n2)cc1	.	-1.7
COc1ccc(-c2cc(=O)c3c(O)cc(O)cc3o2)cc1	.	1.7
CCOC(=O)CSc1ccc([N+](=O)[O-])cc1Cl	-1.6	.
O=C(O)c1cccc(O)c1O	.	9.6*
Cc1ccccc1Nc1nc(NCc2ccco2)c2ccccc2n1	6*	-0.17
CCCCNc1cc(N2CCN(CCO)CC2)c2noc3c2c1C(=O)c1ccccc1-3	0.83	7.7*
CCN(CC)c1nc(NCc2cccc(Cl)c2)c2cnn(C)c2n1	.	0.7
CCCCCN1C(=O)CC(C)Nc2ccccc21 (stereo not given)	-1.4	-1.3
CC1=CC(=O)N(c2nc(-c3ccc(Cl)cc3)cs2)C1=O	-1.3	.
O=C(O)c1cc(-c2ccccc2)nc2ccccc12	-1.3	4.1
COCCNC(=O)Nc1ccc2nc3c4ccccc4c4ccccc4c3nc2c1	20*	.
COc1ccc(C2CC(=O)C3=C(C2)NC(=O)CC3c2ccc(F)cc2F)cc1OC (stereo not given)	-2.5	0.19
CN(C)c1ccc(Nc2cc(N3CCOCC3)c3noc4c3c2C(=O)c2ccccc2-4)cc1	-0.37	-4.4
Cc1ccc(CS(=O)(=O)c2ncc(Cl)c(C(=O)Oc3ccc(C)cc3)n2)cc1	-1.3	-0.27
COC(=O)c1sc2ccccc2c1S(=O)(=O)NCc1ccccc1	.	0.91
Cc1nc(-c2cccs2)c(CC(=O)Nc2ccc(N3CCCC3)cc2)s1	12*	-0.42
O=C(CCc1nc2sc3c(c2c(=O)[nH]1)CCCCC3)NCCN1CCOCC1	.	5.5*
CC(=O)Nc1c2n(c3ccc(F)cc13)CC(C)(C(=O)NC1CCCCC1)N(C(C)C)C2=O (stereo not given)	.	18*
CCOc1ccc(N2CSC3=C(C#N)C(c4cccs4)CC(=O)N3C2)cc1 (stereo not given)	4*	-1.7
SMILES	CDC25B CDK2 inh	HIV TAR-Tat
CS(=O)(=O)NCCc1csc2nc(-c3cccc(F)c3)nn12	.	1.5
CC1CCCN(c2cc(NC(C)C)c3c4c(onc24)-c2ccccc2C3=O)C1 (stereo not given)	-0.58	0.41
CCOc1ccc(C2NC(C(=O)O)CS2)cc1 (stereo not given)	-1.1	1.4
Cc1ccc(NC(=O)Nc2nnc(CC(=O)Nc3ccccc3)s2)cc1	0.1	.
CCN1CCN(c2nc(N)c([N+](=O)[O-])c(N3CC(C)CC(C)C3)n2)CC1 (stereo not given)	.	1.1
OC(COCc1ccc(Cl)cc1)CN1CCN(c2ccccc2)CC1 (stereo not given)	-0.72	.
COc1nc2ccc(C)cc2cc1-c1noc(-c2ccncc2)n1	-13	0.7
CCOC(=O)c1ccc(N2CSC3=C(C#N)C(c4ccc(C)cc4)CC(=O)N3C2)cc1 (stereo not given)	6.1*	-1.6
Cc1cccc(-c2nc(C(N)=O)c3[nH]c(=O)n(CC4CCCO4)c3n2)c1 (stereo not given)	.	1.6
C=CCNc1nc2c3ccccc3n(C(C)=O)c2s1	-2.2	2.1
Cc1ccc(CN(C(=O)c2oc3ccc(Cl)cc3c2C)C2CCS(=O)(=O)C2)o1 (stereo not given)	-0.37	1.9
CCC/C(O)=C(/C=Nc1ccccc1C(=O)OC)C(=O)OCC	-1.1	.
Cc1cccc2c1N[C@H](c1ccc(C(=O)O)cc1)C1CC=CC21 (stereo not given in full)	6.8*	2.9
CN(C)CCN(Cc1ccco1)C(=O)Cn1ncc2c1-c1ccccc1OC2	-0.87	.
COc1ccc(OC)c(CCNc2ccc3nnc(-c4ccc(F)cc4)n3n2)c1	-2	.
O=C(O)c1cc(-c2ccc(O)c(O)c2)nc2n[nH]c(-c3ccccc3)c12	-0.65	19*
COc1cc(C2CC(c3c(O)n(C)c(=O)n(C)c3=O)=Nc3ccccc3S2)ccc1O (stereo not given)	-1.7	1.2
Cc1ccc(-c2cc(C(=O)O)c3c(-c4ccccc4)[nH]nc3n2)cc1	.	0.86
CCc1ccc(S(=O)(=O)NCCc2csc3nc(-c4cccs4)nn23)cc1	.	0.23
Cc1onc(-c2ccccc2)c1NC(=O)Nc1ccccc1N1CCOCC1	-1.6	.
Cc1ccsc1CCN1CSC2=C(C#N)C(c3ccc(Cl)cc3)CC(=O)N2C1 (stereo not given)	3.2*	2
CCC(C)C1NC(=S)N(Cc2ccccc2)C1=O (stereo not given)	-1.1	.
CS(=O)(=O)Nc1nc2ccc(NC(=O)Cc3cccs3)cc2s1	.	16*
Oc1ccccc1Nc1nc(NCc2ccco2)c2ccccc2n1	-1.2	8.7
O=C(COCc1cc(-c2cccs2)on1)Nc1ccccc1Br	.	10*
SMILES	CDC25B CDK2 inh	HIV TAR-Tat
COc1ccc(C(=O)c2c(N)c(-c3nc(-c4cc(OC)ccc4OC)cs3)c3ccccn23)cc1	-0.04	-0.15
CCN1CCN(c2ncc3c(n2)CCN(Cc2ccc(C)c(C)c2)C3)CC1	.	1.4
Cn1c2c(c(=O)[nH]c1=O)C(c1ccccc1)C1=C(N2)c2ccccc2C1=O (stereo not given)	-2.6	-18
COCCNC(=O)Nc1ccc2sc(NS(=O)(=O)c3ccccc3)nc2c1	.	2.6
Cc1cc(C)c(S(=O)(=O)NCCc2csc(-c3cccc(F)c3)n2)cc1C	.	1.7
Cc1cc(NC(=O)c2cc3c(=O)n4cccc(C)c4nc3n2C)ccc1Br	.	-2.2
CCc1nnc2sc(/C=C/c3ccco3)nn12	-1.1	8.4*
N#CC1=C2SCN(CCN3CCOCC3)CN2C(=O)CC1c1ccc(F)cc1 (stereo not given)	0.4	1.7
CCOCCCN[C@H]1CS(=O)(=O)C[C@@H]1S(=O)(=O)c1ccccc1	-2.1	0.44
Cc1cc(C)c(-c2c(Nc3ccc(C(C)C)cc3)c(=O)c2=O)cc1C	.	0.1
O=C1NC(NS(=O)(=O)c2ccccc2)(C(F)(F)F)C(=O)N1c1ccc(F)c(Cl)c1 (stereo not given)	18*	.
COc1ccc(Br)cc1C1CC(=O)N2CN(Cc3ccco3)CSC2=C1C#N (stereo not given)	-0.21	-1.3
CC1CCCCN1CCN1C(=O)c2ccc(-c3ccco3)n2CC1(C)C(=O)NC1CCCCC1 (stereo not given)	.	-3.2
CC1(C(=O)NC2CCCC2)Cn2c(ccc2-c2ccco2)C(=O)N1Cc1ccco1 (stereo not given)	.	3.7*
CCN1CCN(c2cc(NC3CCCCC3)c3c4c(onc24)-c2ccccc2C3=O)CC1	-0.46	4.3*
Cc1nc([N+](=O)[O-])cn1CCc1noc(-c2ccc(OC(F)(F)F)cc2)n1	0.64	.
O=C(CSc1nc2ncccc2o1)Nc1ccc(S(=O)(=O)N2CCCC2)cc1	.	1.6
O=C1c2ccccc2-c2onc3c(N4CCN(c5ccccc5F)CC4)cc(NCCO)c1c23	0.96	2.3
Cc1ccc(C(=O)c2cnc3cc4c(cc3c2N2CCOCC2)OCO4)cc1C	1.8	8.8*
COc1ccc(Cl)c(Cn2cnc3c2c(=O)n(C)c(=O)n3C)c1	-0.26	.
